Source: PubChem (National Center for Advancing Translational Sciences (NCATS))
This excerpt belongs to a sample that is enriched for hits.
12-LOX inh: ALOX12 (human) lipoxygenase inhibition | Potency, µM (highest dose often 108 µM), without a hit: at the top dose activity change, negative = inhibition, usual class: inhibitors | 1.1% of 580,000 active | AID 1671190 | purified 12hLO, xylenol orange hydroperoxide absorbance | P18054; further: on the % scale 0 is the no-effect control and ±100 the full control effect
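Purified human 12hLO (150 nM final) in 25 mM Hepes, 0.01% Triton X-100, pH 7.0 was preincubated 15 min at room temperature with compound. Then 40 uM arachidonic acid was added, 30 min. Hydroperoxide was read by Fe-XO absorbance ratio 573/405 nm.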
Glioma ERSR ind: ER stress response induction in glioma; U87-MG GRP78 promoter luciferase reporter, 16 h; Potency, µM, inactives show at the highest dose activation, actives largely listed as activators; 0.02% of 420,000 active; AID 602332; further: series mostly up to about 76 µM; % of control where 0% means no effect; nearly all actives have a fitted effect of over 35% in size
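Stably transfected U87-MG glioma cells carrying a GRP78-based luciferase sensor; 16 h compound incubation. Luminescence end-point read 10 min after Bright-Glo addition at room temperature.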
G9a inh: inhibitors of human histone lysine methyltransferase G9a; Potency, µM (highest dose often 102 µM), for inactives: at the highest dose activity, negative = inhibition, most hits filed as inhibitors; Q96KQ7; 8.8% of 350,000 active; G9a H3K9 monomethylation, AlphaScreen, 2 h; further: on the % scale 0 is the no-effect control and ±100 the full control effect; nearly all actives have a fitted effect of over 75% in size
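G9a (20 nM) was preincubated 15 min with compound, then reacted 2 h at room temperature with 500 nM biotin-H3K9 peptide and 20 µM SAM. Monomethyl-H3K9 detected by AlphaScreen using anti-H3K9me1 antibody.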
VDR inh: vitamin D3 receptor (human) inhibition; VDR-SRC2-3 peptide fluorescence polarization, 2 h; Potency, µM, inactives show max response, negative = inhibition, most hits filed as inhibitors; 0.93% of 400,000 active; AID 504847; further: on the % scale 0 is the no-effect control and ±100 the full control effect
Target sequence (P11473 whole entry, looked up): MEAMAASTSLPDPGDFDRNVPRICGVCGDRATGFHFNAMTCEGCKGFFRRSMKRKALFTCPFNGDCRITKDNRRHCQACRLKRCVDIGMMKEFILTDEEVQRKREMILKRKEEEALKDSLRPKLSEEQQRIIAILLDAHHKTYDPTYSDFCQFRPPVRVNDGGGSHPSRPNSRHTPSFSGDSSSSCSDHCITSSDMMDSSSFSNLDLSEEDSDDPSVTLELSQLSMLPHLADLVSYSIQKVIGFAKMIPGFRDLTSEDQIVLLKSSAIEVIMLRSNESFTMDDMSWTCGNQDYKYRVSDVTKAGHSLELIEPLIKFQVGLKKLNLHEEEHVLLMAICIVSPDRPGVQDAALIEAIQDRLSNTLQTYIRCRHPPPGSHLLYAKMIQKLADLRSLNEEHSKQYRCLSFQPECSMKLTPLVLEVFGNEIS
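Compounds are added to VDR with labelled SRC2-3 coactivator peptide and held 2 h at room temperature. Inhibition of the VDR–peptide interaction is then read as a change in fluorescence polarization.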
Sfp PPTase inh: inhibitors of Bacillus subtilis Sfp phosphopantetheinyl transferase; Potency, µM, inactives show largest response in the series, negative = inhibition, hits mostly inhibitors; 3.5% of 310,000 active; Biochemical Sfp PPTase activity, qHTS; Q9F4F7;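 further: the enzyme is Sfp with the accession as filed and its product quenches rhodamine fluorescence; 0% = enzyme reaction without inhibitor and -100% = no enzyme wells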
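Reaction rates are the 30-min fluorescence difference (ex 525, em 598 nm) in wells containing 15 nM Sfp, 5 uM rhodamine-CoA and 12.5 uM BHQ-2-YbbR at pH 7.6 with 10 mM MgCl2.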
The depositor's hits bear a star; ? = inconclusive; · = not tested or not shown; ! = a repeat was not active; [ ] = remark or other dose. The call rests on the fitted dose curve; in most records, active means well fitted curve in the direction sought with a large enough effect; inconclusive means small, poorly fitted or top-dose-only effect, or another doubt; inactive means no such curve, though single readings can be large; an effect the other way counts as inactive or inconclusive. Potency means the concentration at half of the fitted maximal effect.

SMILES | 12-LOX inh | Glioma ERSR ind | G9a inh | VDR inh | Sfp PPTase inh
COc1cc(C=O)cc2c1OCO2 | -25% | · | · | · | ·
Cc1ccc(N2C(=O)NC(=O)/C(=C\c3ccsc3)C2=O)cc1C | · | · | ? | · | 50µM*
CN(C)C(CSS(=O)(=O)c1ccccc1)CSS(=O)(=O)c1ccccc1 | 0.71µM* | · | · | · | ·
O=C1C=CC(=O)c2c(O)cccc21 | · | -2% | ? | 40µM* | -23%
O=C1CCC2(CCNCC2)CCN1CC1CC1 | -15% | · | · | · | ·
NCCc1c[nH]c2ccc(OCc3ccccc3)cc12 | ? | 2% | 50µM* | 1% | 2%
CCOc1ccc2nc(N=Nc3c(O)[nH]c(=S)[nH]c3=O)sc2c1 | -16% | 0% | 35µM* | -5% | 56µM*
C1COC(CNC2CNC2)C1 (stereo not drawn) | 52%[365 µM] | · | · | · | ·
O=c1c2cc(N3CCOCC3)ccc2[nH]c(=S)n1Cc1ccc(Cl)cc1 | -6% | -2% | 24% | 0% | 16µM*
Cc1ccc2ccccc2c1NC(=O)CNC1CCCCC1 | -8% | -5% | -15%[12.7 µM] | -2% | -3%
CN1Cc2ccccc2-n2ccnc2C12CCN(C(=O)c1ccoc1)CC2 | 45% | · | · | · | ·
CCOC(=O)C1=C(N)OC(c2ccccc2)=C(C(=O)OCC)C12C(=O)Nc1ccc(Br)cc12 (stereo not drawn) | 53% | · | · | · | ·
C=CC[N+](C)(C)c1ccc(CCC(=O)CCc2ccc([N+](C)(C)CC=C)cc2)cc1 | 0% | 1% | 16µM* | -18% | ·
C=CCN1CCc2cccc3c2[C@H]1Cc1ccc(O)c(O)c1-3 | 7.9µM* | ? | 0.53µM* | 10µM*! | 45µM*
C=CCOc1ccc(CC2C(=O)N(C)C(=O)N(C)C2=O)cc1 | 30% | 0% | -47%[12.7 µM] | -10% | -15%
N[C@@H](Cc1cc(I)c(O)c(I)c1)C(=O)O | 0.51µM*! | -3% | 6.3µM*! | ? | ?
O=C(Nc1ccccc1)N1[C@H]2CC[C@@H]1c1cncnc1C2 | 6% | · | · | · | ·
CC(C)C[C@H](NC(=O)[C@H](Cc1ccccc1)NC(=O)CNC(=O)[C@H](C)NC(=O)[C@@H](N)Cc1ccc(O)cc1)C(=O)O | 11%[12.5 µM] | -2% | 35%[59 µM] | -4% | 4%
O=C(Nc1cccc(Cl)c1)N1C[C@H]2C[C@@H](C1)c1cccc(=O)n1C2 | -14% | -4% | 3%[12.7 µM] | 10% | 12%
O=C1CC(=O)N(c2ccccc2F)C(=O)N1 | -15% | -3% | ? | -24% | ?
N#CC(C#N)=Cc1cc(O)c(O)c(O)c1 | ? | -3% | 8.9µM* | 22µM* | 50µM*
NC(=O)c1ccc(OCCC(O)N2CC=C(c3ccc(F)cc3)CC2)cc1 (stereo not drawn) | 0% | 0% | 2%[59 µM] | -2% | ·
CCOC(=O)C(NC(=O)C(Cc1ccc(N(CCCl)CCCl)cc1)NC(C)=O)C(C)C (stereo not drawn) | -4% | -3% | ? | -2% | 6%
C1CCN(c2nc(N/N=C3\CN4CCC3CC4)nc(N3CCCCC3)n2)CC1 | 49% | · | · | · | ·
Cc1cccc2c3c(ccc12)C1=C(C(=O)C3=O)[C@@H](C)CO1 | ? | -4% | · | 20µM* | -7%
SMILES | 12-LOX inh | Glioma ERSR ind | G9a inh | VDR inh | Sfp PPTase inh
O=P(NS(=O)(=O)c1ccccc1)(Oc1ccccc1)Oc1ccccc1 | 15% | 2% | 56µM* | -3% | 29%
O=C1CC(=O)N(c2cccc(Br)c2)C(=O)N1 | -26% | -3% | 56µM* | -7% | -7%
COc1ccc(C(=O)O)cc1OC | -1% | -4% | -58%[2.33 µM] | 4% | 5%
CN1Cc2ccccc2-n2ccnc2C12CCN(C(=O)c1ccc(Br)o1)CC2 | 4% | · | · | · | ·
Cc1ccc(C(=O)Nc2cccc3cnccc23)cc1S(=O)(=O)N1CCCCC1 | -57% | · | · | · | ·
CC1=NCCc2c1[nH]c1cc(O)ccc21 | ? | -3% | 1.4µM*! | 13% | 79µM*!
O=C1C(=Cc2ccccc2)N2CCC1CC2 | 4% | 2% | · | 8% | ·
O=C1NCCCCCCN(Cc2ccncc2F)[C@H]2CCC[C@@H]12 | 164% | · | · | · | ·
N#Cc1ccc(C(=O)N2C[C@@H]3C[C@H](C2)c2c(-c4cccs4)ccc(=O)n2C3)cc1 | 13%[176 µM] | · | · | · | ·
CCC(C)n1c(O)c(C(c2ccccn2)c2c(O)n(C(C)CC)c(=S)[nH]c2=O)c(=O)[nH]c1=S (stereo not drawn) | ? | -1% | 11µM* | -12% | 50µM*
CCCN(CCC)C1CCc2cccc(O)c2C1 (stereo not drawn) | -7% | -3% | 24µM*! | 3% | ?
C[C@]12C=CC(=O)C=C1CCC1C2=CC[C@]2(C)[C@@H](C(=O)CN3CCN(c4cc(N5CCCC5)nc(N5CCCC5)n4)CC3)CC[C@@H]12 (stereo partly drawn) | · | · | 40µM* | · | ·
O=[S+]([O-])(C1CC1)N1C2CCC1CN(Cc1cccnc1)C2 | 3%[6.33 µM] | · | · | · | ·
CCC(CC)c1cc([C@H]2CN3CC[C@H]2C[C@@H]3COC(=O)Nc2ccc(C(C)(C)C)cc2)nc(-c2ccncc2)n1 | 50µM* | · | · | · | ·
O=C(NC1CCCCCC1)c1ccc[nH]c1=S | -25% | 0% | 2.5µM* | ? | ?
O=C1CC(N2CC=C(c3ccc(F)cc3)CC2)C(=O)N1c1ccc(F)cc1 (stereo not drawn) | ? | 0% | 25µM* | 3% | 3%
CN1CCOC[C@H]2CCN(C(=O)c3ccncc3)C[C@H]21 | -6% | · | · | · | ·
